Laboratory results taken from PubChem BioAssay AID504834 (National Center for Advancing Translational Sciences (NCATS), 2011).
In all, about 320,000 compounds went through this assay and about 22,000 (6.9%) were called active. About 27% were inconclusive and are not listed. The full list was thinned out, with actives kept by preference. Unmarked numbers belong to inactive results. Calls come from the whole dose curve; as a rule, active = well fitted inhibition curve with a large enough effect; inconclusive = small, poorly fitted or top-dose-only effect, or another doubt; inactive = no such curve, though single readings can be large or run the other way.

Assay: Primary qHTS for delayed death inhibitors of the malarial parasite plastid, 96 hour incubation
Details: P. falciparum luciferase reporter growth; series mostly up to 28.7 µM; activity change, negative = inhibition: at the top concentration
From the text: The goal of this screen is to discover new antimalarial compounds that act by inhibiting the development of the apicoplast in the malarial parasite Plasmodium falciparum. The biochemical processes that make this organelle essential for erythrocytic stage parasites are not well understood. However, antibiotics such as azithromycin and tetracycline, which target the apicoplast translational machinery, have a potent antimalarial effect.
We have developed a cell-based assay that measures parasite growth based on the expression of an integrated copy of a firefly luciferase reporter. To detect small molecules that cause this "delayed death" phenotype, erythrocytes infected with the luciferase-expressing parasites were incubated with compounds for either one or two generations, corresponding to 48 and 96 hours, respectively. Compounds that inhibit parasite growth in the second generation, but not the first, should be enriched in antimalarials that target the apicoplast. Growth inhibition is detected by a decrease in luciferase activity.
Assay Provider: David Fidock and Eric Ekland, Columbia University
Keywords: NIH Roadmap, MLPCN, MLI, MLSMR, qHTS, NCGC, qHTS, malaria, luciferase, viability
Four microliters of infected erythrocytes (2% hematocrit, 0.05% parasitemia final concentration) in culture medium were dispensed and the plates incubated for 96 hours at 37 C in 5% CO2. Two microliters of luciferase detection reagent was added and luminescence was detected by a ViewLux (PerkinElmer) reader.
% is set by controls: 0 for no effect and ±100 for the full control effect; potency is the fitted concentration of half-maximal effect.

Compound	activity change, negative = inhibition [%]	Potency
CCOC(=O)C1(S(=O)(=O)c2ccccc2)CCN(Cc2ccccc2)CC1	-0.502	–
Cc1cc(O)ccc1-c1cnc2ccccc2n1	–	2.62 µM (active)
COc1cc(C(C(=O)NC2CCCC2)N(Cc2ccccc2)C(=O)c2snc(C(N)=O)c2N)ccc1O (configuration not stated)	-1.49	–
CCOc1ccc(CN(CCCl)CCCl)cc1C(=O)OC	64.7	–
O=C(Nc1nc2ccccc2s1)c1ccc2c(c1)OCO2	31.4	–
CCOc1ccc(S(=O)(=O)NCCCn2ccnc2)cc1NC(C)=O	–	13.1 µM (active)
CCCc1nc2c(c(=O)c3ccccc3n2C)c(=O)n1C1CCCCCC1	–	14.7 µM (active)
O=C(/C=C/c1cccs1)c1cc(Cl)ccc1OC(=O)N1CCOCC1	–	8.28 µM (active)
NC(=O)c1ccsc1NC(=O)COC(=O)COc1ccc(C=O)cc1	-16.1	–
Cc1cc(C)n2nc(C(=O)OCC(=O)N(C)CC(=O)Nc3ccc(F)cc3)nc2n1	7.58	–
CC(=O)C(C)n1cnc2scc(-c3ccc(C)cc3)c2c1=O (configuration not stated)	-25.2	–
COCCN1C(=O)C(=O)/C(=C(/O)c2ccc(S(=O)(=O)N3CCOCC3)cc2)C1c1ccc(OC)c(OC)c1 (configuration not stated)	-24.2	–
Oc1c(CN2CCCC2)cc(COCc2ccccc2)c2cccnc12	–	2.08 µM (active)
O=C(CCCC(=O)N(CC(=O)NC1CCCC1)Cc1ccccc1Cl)Nc1ccccn1	-35.8	–
C=CC(COCc1ccccc1)N(Cc1ccccc1)S(=O)(=O)c1ccccc1Br (configuration not stated)	–	9.28 µM (active)
O=C(Nc1cccc(-n2cnnn2)c1)c1cccnc1	33.7	–
O=C(NCCc1c[nH]c2ccc(Cl)cc12)c1ccc([N+](=O)[O-])cc1	-56.9	–
CCOC(=O)c1c(C)oc2ccc(OCC(=O)N(CC)CC)cc12	3.22	–
COCCn1c(SCc2nc3cc(OC)c(OC)cc3c(=O)[nH]2)nnc1-c1ccncc1	40.9	–
CCOc1cc(C2/C(=C(/O)c3ccc(S(=O)(=O)N4CCCCC4)cc3)C(=O)C(=O)N2CCOC)ccc1O (configuration not stated)	12.9	–
CCCc1cc(=O)oc2c(C)c(OC(C)C(=O)NCC(O)c3ccccc3)ccc12 (configuration not stated)	-15.3	–
CCCc1ccc(OCC(O)CN2CCN(C(=O)OCC)CC2)cc1 (configuration not stated)	39.9	–
CN(CC(=O)Nc1cccc(F)c1)C(=O)C1CC(=O)N(CCc2ccccc2)C1 (configuration not stated)	63	–
Cc1cccc(C(C)C)c1NC(=O)COC(=O)C1CC(=O)N(Cc2ccccc2)C1 (configuration not stated)	35.6	–
COc1ccc(C2NC(=O)N(C)C(C)=C2[N+](=O)[O-])cc1 (configuration not stated)	86.1	–
Oc1ccccc1CNc1ncc(Br)cc1Br	–	13.1 µM (active)

Compound	activity change, negative = inhibition [%]	Potency
COc1ccccc1-c1c(C#N)c(N)nc2c1CCC2	14.8	–
CN(C)CCCNC(=S)N1CCN(c2nc(-c3ccccc3)cs2)CC1	0	–
CN(CCC1CCOCC1)C(=O)CC1C(=O)NCCN1Cc1cccc(F)c1 (configuration not stated)	81.9	–
Cc1noc(C)c1COc1ccccc1C(=O)N(C)CC(=O)Nc1cccc(F)c1	16.9	–
O=C(COc1ccccc1Cl)Nc1ccccc1C(=O)NC1CC1	-25	–
COCCn1c(SC(C)C(=O)NC2CC2)nnc1-c1cccc(C)c1 (configuration not stated)	4.07	–
Cc1ccc(CNC(=O)c2c(-c3ccccc3)noc2C)cc1	1.58	–
O=C(CCc1nc2sc3c(c2c(=O)[nH]1)CCCC3)NCC(=O)Nc1ccccc1Br	13.4	–
COC(=O)c1ccc(NC(=O)c2cc(Cl)ccc2OC)cc1	0	–
Cn1c(=O)oc2cc(S(=O)(=O)N3CCC(C(=O)Nc4ccc(OC(F)(F)F)cc4)CC3)ccc21	37.5	–
O=C(Nc1nc(-c2ccc3c(c2)OCO3)cs1)c1ccncc1	–	4.15 µM (active)
COc1ccccc1NC(=O)C1=C(C)NC(=O)NC1c1ccc(C)s1 (configuration not stated)	–	6.57 µM (active)
CS(=O)(=O)c1ccc(-c2nnn(CC(=O)Nc3ccc4c(c3)OCCO4)n2)cc1	19.7	–
COc1ccc(CNC(=O)C2CCN(C(=O)c3ccccc3)CC2)cc1	3.36	–
CCOC(=O)Cn1c(O)c(N=NC(=O)CNC(=O)Cc2ccccc2)c2ccccc21	18.9	–
C=CCn1c(N)c(C(=O)OCC(C)C)c2nc3ccccc3nc21	39.3	–
O=C(NNS(=O)(=O)c1ccc(Cl)cc1)C1CCN(Cc2ccccc2)CC1	85.3	–
Cc1ccc(S(=O)(=O)N(C)C)cc1NC(=O)C1Cc2ccccc2CN1C(=O)c1ccco1 (configuration not stated)	-21.9	–
O=[N+]([O-])c1ccc(N2CCSCC2)cc1O	23.3	–
COc1cc(C(C)=O)ccc1OC(=O)CN1C(=O)c2ccccc2C1=O	13.4	–
COC(=O)c1cc(CNC(=O)CC(C)c2ccccc2)ccc1OC (configuration not stated)	2.52	–
CN(C)S(=O)(=O)c1cccc(-c2nn(-c3ccccc3)cc2/C=C2\SC(=S)N(CC(=O)O)C2=O)c1	-27.3	–
O=[N+]([O-])c1cc([N+](=O)[O-])c2cccnc2c1O	-7.46	–
Cc1c(Cc2ccccc2)c(=O)oc2cc(OCC(N)=O)ccc12	56.5	–
CC(=O)Nc1ccc(S(=O)(=O)NCC2CCC(C(=O)NCCc3ccccc3)CC2)cc1 (configuration not stated)	17.5	–
Cc1cnc(C(=O)N2CCCC(N3CCN(c4ccccc4F)CC3)C2)cn1 (configuration not stated)	-0.336	–
